High-throughput results (PubChem BioAssay)
LANA-H2A inh: blocks KSHV LANA binding to histone H2A/H2B | inhibition, % (no concentration beside the values) | hit rate 0.6% among 320,000 | Q9QR71 | cell-free LANA-H2A/H2B peptide, fluorescence polarization; in the data active means inhibition mostly above about 10%, no sharp cut-off; inactive means mostly below about 6.7%
rCAG RNA binder: binds r(CAG) RNA repeats; hit rate 1.3% among 370,000; inhibition, % at 3 µM; r(CAG) RNA repeat, TO-PRO-1 dye displacement fluorescence;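 active means inhibition above the plate cutoff, the mean of all test compounds on that plate plus 3 SD, cut at about 35% in these data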;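 further: higher means more dye released from RNA so lower well fluorescence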
PRMT1 FP inh: inhibitors of human PRMT1. recombinant PRMT1, activity-based probe fluorescence polarization. inhibition, % at 2.79 µM. hit rate 1.3% among 370,000. Q99873;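 active means inhibition above about 21% made by adding two undisclosed values, limit read from the data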
Target sequence (Q99873 whole entry, looked up): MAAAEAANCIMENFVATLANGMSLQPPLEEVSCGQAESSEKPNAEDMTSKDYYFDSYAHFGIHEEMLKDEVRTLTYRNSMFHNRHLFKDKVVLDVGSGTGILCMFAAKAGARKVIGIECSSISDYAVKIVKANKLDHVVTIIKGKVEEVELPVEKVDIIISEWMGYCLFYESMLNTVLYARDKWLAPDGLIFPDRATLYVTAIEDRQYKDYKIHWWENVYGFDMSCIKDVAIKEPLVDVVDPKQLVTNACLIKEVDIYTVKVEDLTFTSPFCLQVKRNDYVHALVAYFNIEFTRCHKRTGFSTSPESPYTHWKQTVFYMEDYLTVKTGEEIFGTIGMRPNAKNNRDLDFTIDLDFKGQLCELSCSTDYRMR
Rtt109 Vps75: inhibitors of Candida albicans Rtt109/Vps75 histone acetyltransferase. hit rate 0.16% among 330,000. purified Rtt109/Vps75, ThioGlo CoA-SH fluorescence, 4 h. Q5AAJ8. inhibition, % at 34.9 µM;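 active means inhibition of at least 50% in every replicate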
ALR inh: blocks human ALR sulfhydryl oxidase activity | P55789 | purified ALR, DTT oxidation, H2O2 HRP-luminol luminescence | inhibition, % (test concentration not listed) | hit rate 3.8% among 290,000 | AID 485317;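 active means mean replicate inhibition above about 79%, with every replicate also reaching it, limit read from the data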
ABHD5-PLIN5 inh: inhibitors of human ABHD5-perilipin-5 interaction; inhibition, % at 4 µM; Q00G26+Q8WTS1; Split G. princeps luciferase complementation, luminescence, 4 h; hit rate 0.78% among 360,000;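 active means inhibition above the mean inhibition across every tested compound plus 3 SD, cut at about 22% in these data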
Large screens that a line does not name were inactive. The list is not random: actives were taken first. Their share in the collection is about 5.9%.

C[C@H]1CN([C@@H](C)CO)C(=O)CCCn2nncc2CO[C@@H]1CN(C)S(=O)(=O)c1cccs1	none (no result: LANA-H2A inh, Rtt109 Vps75, ALR inh, ABHD5-PLIN5 inh)
CC1CCCC(C)N1C(=O)COC(=O)c1cccnc1Cl (centres undefined)	none
CCN(CC)c1ccc(C2C(C(=O)OCCOC)=C(C)NC3=C2C(=O)CCC3)cc1 (centres undefined)	ALR inh 99
COc1ccc(NC(=O)c2cc(-c3sc(NC(=O)c4ccccc4)nc3C)n(CCO)n2)cc1	none (no result: LANA-H2A inh, Rtt109 Vps75, ALR inh)
CCN(CC)c1ccc(/C=N/NS(=O)(=O)c2ccc(C)c([N+](=O)[O-])c2)cc1	ALR inh inconclusive
CCCC[C@@H](CN[C@H](C)CNC)NCC1CCC(C(C)(C)C)CC1 (some centres undefined)	none (no result: Rtt109 Vps75, ABHD5-PLIN5 inh)
CC(Cl)C(=O)NNc1cccc(Cl)n1 (centres undefined)	ALR inh 96.6
COc1ccc(N2CC(NC(=O)N3CCN(c4ccccc4)CC3)CC2=O)cc1 (centres undefined)	ALR inh 97
O=C1CSC(=S)N1c1ccc(F)c(Cl)c1	none
CCCNC(=O)CS(=O)(=O)Cc1nc(-c2cccc(OC)c2)oc1C	ALR inh 98
Nc1cc(=O)[nH]c(SCc2cccc3ccccc23)n1	ALR inh 99
O=C(CCN1CCOCC1)N1CCCC(Nc2ccc(F)cc2)C1 (centres undefined)	none
O=C(CN(Cc1ccccc1)S(=O)(=O)c1ccccc1)N/N=C/c1ccc([N+](=O)[O-])cc1	none
O=C(NN1C(=O)/C(=C/c2cc([N+](=O)[O-])ccc2O)SC1=S)c1ccccc1O	ALR inh 81 (no result: rCAG RNA binder, PRMT1 FP inh, Rtt109 Vps75, ABHD5-PLIN5 inh)
CC(c1ccccc1)n1c(N2CCNCC2)nc2c1c(=O)[nH]c(=O)n2C (centres undefined)	Rtt109 Vps75 64.9
COc1ccc(/C=N/Nc2ccc([N+](=O)[O-])cc2)cc1O	ALR inh 95
CCNc1ccc(Br)cc(C(=O)/C=C/c2c(Cl)cccc2Cl)c1=O	ABHD5-PLIN5 inh 44 (no result: rCAG RNA binder, PRMT1 FP inh)
CC(C)c1ccc(S(=O)(=O)Nc2ccc(O)c(Sc3ncn[nH]3)c2)cc1	ALR inh 99
CCCCOCCCNC(=O)C[C@@H]1C[C@@]2(C(=O)OCC)CCCC=C2N(Cc2ccc(Cl)cc2Cl)C1=O	none (no result: LANA-H2A inh, Rtt109 Vps75, ALR inh)
O=C(O)c1cccc(S(=O)(=O)Nc2ccc(-c3ccccc3)cc2)c1	none (no result: ALR inh)
Cn1c(=O)c(-c2cccc(Cl)c2)c(O)c2ccccc21	none
CCCCOC1NC(=O)NC(=O)C1(F)C(=O)OCC (centres undefined)	none (no result: LANA-H2A inh, Rtt109 Vps75, ALR inh)
Oc1ccccc1/C=N/Nc1ncc(Br)cn1	LANA-H2A inh active
O=C(Nc1ccccc1[N+](=O)[O-])NC1CCCCN(Cc2ccc(Cl)cc2)C1=O (centres undefined)	none (no result: LANA-H2A inh, Rtt109 Vps75, ALR inh, ABHD5-PLIN5 inh)
O=C(C(=O)N1CCN(C(=O)c2cccs2)CC1)c1cccc(C(F)(F)F)c1	none (no result: LANA-H2A inh, Rtt109 Vps75, ALR inh, ABHD5-PLIN5 inh)
O=C(CSc1ncnc2ccccc12)Nc1ccc2c(c1)OCCO2	ALR inh 95
COc1cc(OC)cc(C(=O)NC(=S)Nc2cccnc2)c1	none
CCN(CC)CCCn1c2c(c(SCC(=O)Nc3cc(C)cc(C)c3)nc1=O)CCC2	none (no result: LANA-H2A inh, Rtt109 Vps75, ALR inh)
CN(C)c1ccc(/C=N/NC(=O)CCC(=O)NCc2ccccc2)cc1	ALR inh 87
CC(=O)Nc1ccc(SCc2c(C)noc2C)cc1	PRMT1 FP inh 21.4, ALR inh 99.2
O=S1(=O)C=CCN1Cc1cn(Cc2ccc(Cl)cc2)nn1	none (no result: LANA-H2A inh, Rtt109 Vps75, ALR inh, ABHD5-PLIN5 inh)
O=S(=O)(/N=C(/Sc1ccccc1)c1ccccc1)c1ccccc1	ALR inh 98
CC(c1ccc(F)cc1)n1c(-c2ccc3ccccc3n2)n[nH]c1=S (centres undefined)	ALR inh 89
COc1ccc(NC(=O)CSc2nc(O)cc(=O)n2C)cc1	ALR inh 99.2
COc1ccc(/C=N/N=C2/NC(=O)C(CC(=O)O)S2)cc1OCc1ccccc1Cl (centres undefined)	ALR inh 91.9
CCn1c(SCC(=O)c2ccccc2)nc2c(c1=O)SC(C)C2 (centres undefined)	ALR inh 99.0
